Potency and outcome data for 13 compounds are collected here from PubChem BioAssay (Tox21).

Test [1] can be described thus: qHTS assay to identify small molecule antagonists of the retinoid acid receptor (RAR) signaling pathway - cell viability counter screen (AID 1159551). Further: nearly all actives have a fitted effect of over 35% in size. In short, it runs like this:
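Retinol-stimulated (1 uM final) C3RL4 cells, compound 6 h, 37 C; readout CellTiter-Glo luminescence (ATP) after 30 min RT incubation.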
A general note: In qHTS, concentration-response curves come from the screen itself.

The target of test [2] is Luciferin 4-monooxygenase (Photinus pyralis) (UniProt P08659). The test can be described thus: qHTS assay to identify small molecule inhibitors of firefly luciferase (AID 1224835). Further: series mostly up to about 120 µM; nearly all actives have a fitted effect of over 25% in size. In short, it runs like this: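 Biochemical qHTS: compounds run as interplate titrations against purified firefly enzyme, with D-luciferin and ATP each at its KM concentration. Light output recorded by CCD imaging.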

A short description of test [3]: qHTS assay to identify small molecule agonists of the constitutive androstane receptor (CAR) signaling pathway - cell viability counter screen (AID 1224836). Further: series mostly up to about 92 µM; nearly all actives have a fitted effect of over 45% in size. In short, it runs like this:
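Cell viability multiplexed with the CAR agonist screen: CellTiter-Fluor fluorescence after 23 hr at 37 C. HepG2-CYP2B6-hCAR cells got compounds at 15 concentrations with PK11195 at 0.75 uM final.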

Test [4] in a line: qHTS assay to identify small molecule antagonists of the constitutive androstane receptor (CAR) signaling pathway - cell viability counter screen (AID 1224837). Further: series mostly up to about 92 µM; nearly all actives have a fitted effect of over 45% in size. In outline: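 Counter screen run in HepG2-CYP2B6-hCAR cells: 4 hr settle, compound titration (15 concentrations) with 50 nM CITCO, 23 hr at 37 C/5% CO2, CellTiter-Fluor fluorescence.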
Test [5] has as its target Nuclear receptor subfamily 1 group I member 3 (Homo sapiens) (UniProt Q14994). Nature of the test: qHTS assay to identify small molecule agonists of the constitutive androstane receptor (CAR) signaling pathway (AID 1224839). Further: nearly all actives have a fitted effect of over 15% in size. Further: potency means the concentration at half of the fitted maximal effect. In outline: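 Luminescent ONE-Glo read-out after 24 hr, 37 C exposure of double-stable HepG2-CYP2B6-hCAR reporter cells to a 15-point compound series, in the presence of 0.75 uM PK11195 (final).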

Test [6] can be described thus: qHTS assay to identify small molecule antagonists of the estrogen related receptor signaling pathway with the pleiotropic PPARgamma coactivator (PGC) from Tox21 10K library - cell viability counter screen (AID 1224840; active means well fitted cell-killing curve with a large enough effect in the repeat runs, not every such curve was filed as active; further: nearly all actives have a fitted effect of over 40% in size). In outline:
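Following seeding of 2,000 PGC/ERR cells/well and 6 hours' incubation, test compounds were delivered in DMSO. The plates then sat 17.5 hours at 37 C before a fluorogenic live-cell protease reagent (CellTiter-Fluor) was read after 30 min.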

Test [7] deals with Thyrotropin receptor (Homo sapiens) (UniProt P16473). Nature of the test: qHTS assay to identify small molecule agonists of the thyroid stimulating hormone receptor (TSHR) signaling pathway (AID 1224843; calls by dose curve; further: nearly all actives have a fitted effect of over 45% in size; further: potency means the concentration at half of the fitted maximal effect). In short, it runs like this:
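Steps: seed 800 TSHR-HEK293 cells per well; add test compound and hold 30 min at ambient temperature; dispense cAMP-d2 then anti-cAMP cryptate; incubate 1 h at ambient; measure fluorescence intensity.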

Test [8] can be described thus: qHTS assay to identify small molecule agonists of the hypoxia (HIF-1) signaling pathway - cell viability counter screen (AID 1224844; calls by dose curve; further: nearly all actives have a fitted effect of over 50% in size). In outline: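 Cells (HRE-bla ME-180, 2,000 per well) sat 5 hrs at 37C, got compound for 17 hrs, were read for CCF4-AM FRET, and were finally lysed with CellTiter-Glo for a 30 min room-temperature luminescence read.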
A short description of test [9]: qHTS assay to identify small molecule antagonists of the estrogen related receptor (ERR) signaling pathway from Tox21 library - cell viability counter screen (AID 1224834). Further: nearly all actives have a fitted effect of over 30% in size. Further: potency means the concentration at half of the fitted maximal effect. In outline: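 After 17.5 h of compound exposure at 37 C, ERR cells are incubated with CellTiter-Fluor for 30 min and fluorescence intensity serves as the viability measure.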
Test [10] has as its target Nuclear receptor subfamily 1 group I member 3 (Homo sapiens) (UniProt Q14994). The test can be described thus: qHTS assay to identify small molecule antagonists of the constitutive androstane receptor (CAR) signaling pathway (AID 1224838).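 Further: HepG2 cells stably expressing hCAR with CYP2B6 luciferase reporter stimulated by CITCO; nearly all actives have a fitted effect of over 40% in size.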 In outline: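 Cell line: HepG2 double-stable for hCAR and CYP2B6-2.2kb reporter. Agonist: CITCO, 50 nM final. Compounds: 15 concentrations, 24 h, 37 C. Detection: ONE-Glo luminescence.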

The nature of test [11]: qHTS assay to identify small molecule agonists of the retinoic acid receptor (RAR) signaling pathway (AID 1159553). In short, it runs like this: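 Reporter readout comes from luciferase under RARE control in C3RL4 cells; compound exposure lasts 6 hr at 37 C in 5% CO2, and luminescence is recorded following a 30 min room-temperature incubation with reagent.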
Test [12] in a line: qHTS assay to identify small molecule antagonists of the estrogen related receptor signaling pathway with the pleiotropic PPARgamma coactivator (PGC) from Tox21 10K library (AID 1224841; call rule not given here; further: series mostly up to about 92 µM; actives are mostly falling curves and most rising ones were filed inactive; nearly all actives have a fitted effect of over 50% in size). In short, it runs like this:
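qHTS antagonist format: PGC/ERR cells, 2k/well, compound in DMSO by pin transfer after 6 h attachment, 18 h treatment at 37 C, One-Glo luminescence read at 30 min.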

Test [13] is described as follows: qHTS assay to identify small molecule agonists of the estrogen related receptor signaling pathway with the pleiotropic PPARgamma coactivator (PGC) from Tox21 10K library (AID 1224842). Further: nearly all actives have a fitted effect of over 15% in size. In short, it runs like this: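 PGC/ERR reporter cell line, 2,000 cells per well, incubated 6 h at 37 C before 23 nL compound in DMSO was added. After 18 h at 37 C, One-Glo luminescence read following 30 min at room temperature.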

Test [14] can be described thus: qHTS assay to identify small molecule antagonists of the retinoic acid receptor (RAR) signaling pathway (AID 1159552; further: nearly all actives have a fitted effect of over 50% in size). In outline:
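Luminescent RARE reporter read-out in C3RL4 cells: 6 hr co-treatment at 37 C of test compounds with retinol at 1 uM final. Cells plated overnight beforehand; luciferase reagent incubated 30 min at room temperature before reading.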

Inconclusive results are not listed. Values without a mark were called inactive. Activity calls are given as the source filed them. Unless noted, the call rests on the fitted dose curve; in most records, active means well fitted curve in the direction sought with a large enough effect in the repeat runs; inconclusive means weak or mixed curves; inactive means no such curve, though single readings can be large; an effect the other way counts as inactive or inconclusive.

Chain of Luciferin 4-monooxygenase (Photinus pyralis) (P08659 whole entry, looked up): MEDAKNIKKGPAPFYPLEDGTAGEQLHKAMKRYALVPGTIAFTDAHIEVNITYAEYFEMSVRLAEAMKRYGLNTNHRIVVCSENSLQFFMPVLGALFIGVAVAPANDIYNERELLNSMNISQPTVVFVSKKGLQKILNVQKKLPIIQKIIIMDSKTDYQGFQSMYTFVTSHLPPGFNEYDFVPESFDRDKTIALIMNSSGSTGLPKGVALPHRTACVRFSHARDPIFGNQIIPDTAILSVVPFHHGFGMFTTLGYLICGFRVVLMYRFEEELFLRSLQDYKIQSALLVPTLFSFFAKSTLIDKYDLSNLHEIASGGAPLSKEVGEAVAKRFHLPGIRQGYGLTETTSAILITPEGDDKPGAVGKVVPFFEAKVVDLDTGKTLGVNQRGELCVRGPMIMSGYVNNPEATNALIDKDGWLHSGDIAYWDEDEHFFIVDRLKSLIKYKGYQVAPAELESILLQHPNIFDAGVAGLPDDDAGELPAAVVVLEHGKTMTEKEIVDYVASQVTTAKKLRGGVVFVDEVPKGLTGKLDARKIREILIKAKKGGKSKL
Chain of Nuclear receptor subfamily 1 group I member 3 (Homo sapiens) (Q14994 whole entry, looked up): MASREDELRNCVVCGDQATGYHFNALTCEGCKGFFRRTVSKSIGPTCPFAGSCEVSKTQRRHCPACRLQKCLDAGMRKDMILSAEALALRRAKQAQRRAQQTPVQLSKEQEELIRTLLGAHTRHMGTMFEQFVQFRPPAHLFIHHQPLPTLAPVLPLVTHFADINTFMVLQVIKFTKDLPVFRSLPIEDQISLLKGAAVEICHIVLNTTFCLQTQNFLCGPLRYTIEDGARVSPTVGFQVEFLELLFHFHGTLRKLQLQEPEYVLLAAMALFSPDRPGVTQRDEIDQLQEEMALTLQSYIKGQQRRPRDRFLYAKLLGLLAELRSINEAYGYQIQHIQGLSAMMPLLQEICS
Chain of Thyrotropin receptor (Homo sapiens) (P16473 whole entry, looked up): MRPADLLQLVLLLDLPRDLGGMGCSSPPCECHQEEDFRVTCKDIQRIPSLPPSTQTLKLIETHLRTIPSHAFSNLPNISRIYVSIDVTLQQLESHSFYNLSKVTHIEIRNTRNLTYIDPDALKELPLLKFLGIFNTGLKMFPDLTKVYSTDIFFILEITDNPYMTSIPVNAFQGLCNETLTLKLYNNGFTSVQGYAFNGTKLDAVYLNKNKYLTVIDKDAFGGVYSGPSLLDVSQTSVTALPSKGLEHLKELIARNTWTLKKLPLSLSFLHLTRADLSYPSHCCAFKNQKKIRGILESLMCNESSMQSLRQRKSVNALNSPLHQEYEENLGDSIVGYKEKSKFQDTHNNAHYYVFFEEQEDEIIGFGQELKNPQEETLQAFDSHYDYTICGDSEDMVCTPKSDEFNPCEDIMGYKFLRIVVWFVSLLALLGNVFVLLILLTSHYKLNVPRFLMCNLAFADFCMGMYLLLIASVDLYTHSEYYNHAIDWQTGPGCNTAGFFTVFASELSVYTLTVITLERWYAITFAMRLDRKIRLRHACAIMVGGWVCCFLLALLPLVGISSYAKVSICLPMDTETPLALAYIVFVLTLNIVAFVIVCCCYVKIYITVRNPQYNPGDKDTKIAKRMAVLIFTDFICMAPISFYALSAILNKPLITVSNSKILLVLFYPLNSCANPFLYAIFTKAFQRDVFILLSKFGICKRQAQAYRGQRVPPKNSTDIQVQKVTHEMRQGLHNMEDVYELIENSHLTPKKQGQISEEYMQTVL

On to `COc1ncc(F)c2nc(S(=O)(=O)Nc3c(F)cccc3F)nn12`, for which the Potency result in test [1], in [2], in [3], in [4], in [5] and in [6] was “inactive” each time. The Potency result in test [7] and in test [8] was “inactive” each time.

For `Nc1ccccc1Cl`, the Potency result in test [1], in [9], in test [2], in test [3], in [4] and in test [10] was “inactive” each time. In addition, the Potency result in [5], in test [6], in test [7] and in test [8] was “inactive” throughout.

As for `Nc1cc(Cl)ccc1O`, the Potency entry in test [1], in test [2], in test [3], in [4], in test [10] and in [6] was “inactive” each time. In addition, the Potency result in test [7] and in test [8] was “inactive” throughout. Also, the Potency in [9] was 33.3 µM (active); in test [5], 52.7 µM (active).

For `OC(c1ccccc1)(c1ccccc1)C1CCNCC1`, the Potency result in test [1], in test [11], in [9], in [2], in test [3] and in test [4] was “inactive” each time. Further, the Potency result in [6], in test [7] and in test [8] was “inactive” each time.

On to `O=C(O)c1cccc(Cl)c1`, for which the Potency result in [1], in [11], in test [9], in [2], in [3] and in test [4] was “inactive” in each case. The Potency entry in test [5], in [6], in test [7] and in test [8] was “inactive” throughout.

Turning to `CCC#N`, the Potency entry in [11], in [9], in test [2], in test [3], in [4] and in [10] was “inactive” in each case. The Potency entry in test [6], in [12], in test [7] and in [8] was “inactive” in each case.

Take `CC(C)NCC(O)c1ccc(N)c(C#N)c1` (stereo unspecified): the Potency entry in test [1], in [9], in test [2], in test [3], in test [4] and in [6] was “inactive” in each case. In addition, the Potency result in [8] was “inactive”. In addition, the Potency in test [7] is 0.0021 µM (active).

Regarding `CCSC(=O)N(CC)C1CCCCC1`, the Potency entry in [1], in test [9], in [2], in [3], in test [4] and in test [6] was “inactive” throughout. Further, the Potency result in test [7] and in [8] was “inactive” each time.

With `O=NN1CCCCC1`, the Potency entry in test [1], in test [9], in test [2], in [3], in test [4] and in test [10] was “inactive” throughout. In addition, the Potency result in test [5], in test [6], in test [7] and in [8] was “inactive” in each case.

Take `CCNc1nc(NC(C)C)nc(OC)n1`: the Potency result in [1], in [9], in [2], in [3], in test [4] and in test [6] was “inactive” each time. For the same compound, the Potency entry in test [12], in test [7] and in test [8] was “inactive” each time. In addition, in test [13], the call was inactive.

Consider `CCC(=O)c1ccccc1`, for which the Potency entry in test [1], in test [9], in test [2], in test [3], in test [4] and in test [5] was “inactive” each time. The Potency entry in [6] and in [7] was “inactive” in each case.

Consider `CCOP(=S)(OCC)SCSP(=S)(OCC)OCC`, for which the Potency result in test [14], in test [9], in test [2], in [3], in [4] and in test [10] was “inactive” each time. The Potency entry in test [6] and in test [8] was “inactive” in each case. Moreover, the Potency in [5] was 27.3 µM (active).

On to `ClCCCN1CCN(c2cccc(Cl)c2)CC1`, for which the Potency result in test [1], in test [11], in test [9], in test [2], in test [4] and in test [10] was “inactive” throughout. Moreover, the Potency entry in test [6], in [12], in test [7] and in test [8] was “inactive” throughout. For the same compound, the result in test [13] was inactive.
